MEX-5 binding: C. elegans MEX-5 TCR-2 RNA binding activity; MEX-5/FITC-TCR2 RNA binding, fluorescence polarization; hits give low values; activity score (negative = inhibition of binding), % at 10 µM; 300,000 compounds, 0.38% hits; AID 1832;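 active = inhibition past about -25% in most replicates, and total fluorescence under double the plate's negative control median, limit read from the data; inconclusive = replicates evenly split on the limit, or fluorescence at least double controls; inactive = too little inhibition in most replicates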;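 also: 0% = DMSO and -100% = 5 µM competing unlabeled TCR2 RNA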
PREPL inhibitor: inhibits the human prolyl oligopeptidase-like enzyme. recombinant PREPL, fluorescence polarization activity-based probe. inhibition, % at 5.96 µM. 320,000 compounds, 0.68% hits. Q4J6C6. AID 2751; in the data active = inhibition above about 43%;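 also: 0% = enzyme with DMSO and 100% = wells lacking enzyme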
PME-1 primary: blocks human protein phosphatase methylesterase 1; inhibition, % at 5.9 µM; recombinant PME-1, FP-Rh probe fluorescence polarization; 320,000 compounds, 0.53% hits; AID 2130; Q9Y570;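 active = inhibition above the campaign mean of all compounds plus 3 SD, cut at about 26% in these data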;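 also: competitive labeling of PME-1 active site by serine hydrolase directed probe; 0% = PME-1 with DMSO and 100% = wells lacking PME-1 enzyme; inhibitors block probe labeling so polarization falls and inhibition rises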
Target sequence (Q9Y570 whole entry, looked up): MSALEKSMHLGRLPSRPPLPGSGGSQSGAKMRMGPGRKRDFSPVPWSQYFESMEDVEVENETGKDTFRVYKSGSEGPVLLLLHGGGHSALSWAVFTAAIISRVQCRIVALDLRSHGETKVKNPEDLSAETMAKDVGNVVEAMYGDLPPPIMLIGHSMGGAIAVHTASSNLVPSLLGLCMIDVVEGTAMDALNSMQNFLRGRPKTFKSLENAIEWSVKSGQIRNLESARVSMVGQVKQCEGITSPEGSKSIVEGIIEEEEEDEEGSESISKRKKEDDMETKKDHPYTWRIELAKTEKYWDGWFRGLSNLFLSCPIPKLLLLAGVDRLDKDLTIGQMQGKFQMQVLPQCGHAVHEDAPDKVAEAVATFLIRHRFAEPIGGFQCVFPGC
LYPLA1 inh: blocks human lysophospholipase 1, a PME1 counter-screen; O75608; recombinant LYPLA1, FP-Rh probe fluorescence polarization; inhibition, % at 5.9 µM; 320,000 compounds, 0.16% hits; AID 2174;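 active = inhibition above the mean of all tested compounds plus 3 SD, set per campaign, cut at about 14% in these data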;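 also: inhibitors block serine hydrolase probe labeling of LYPLA1 so polarization falls; 0% = enzyme with DMSO and 100% = wells lacking LYPLA1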
Target sequence (O75608 whole entry, looked up): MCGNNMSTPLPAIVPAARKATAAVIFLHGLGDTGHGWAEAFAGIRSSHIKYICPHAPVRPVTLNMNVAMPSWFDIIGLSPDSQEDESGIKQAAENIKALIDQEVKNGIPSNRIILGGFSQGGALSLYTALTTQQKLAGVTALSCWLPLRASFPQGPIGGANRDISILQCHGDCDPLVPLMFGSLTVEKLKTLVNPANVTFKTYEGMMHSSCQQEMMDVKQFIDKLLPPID
Fam108B counter: Fam108B inhibition, counter-screen for RBBP9 inhibitors. AID 1947. inhibition, % at 9.51 µM. recombinant Fam108B, FP-Rh probe fluorescence polarization. 300,000 compounds, 0.33% hits;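 active = inhibition above the screen mean inhibition plus 3 SD, computed separately per campaign, cut at about 18% in these data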;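 also: inhibitors lower polarization as less probe binds the enzyme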
LYPLA2 counter: counter-screen for PME1 inhibitors: inhibitors of human LYPLA2; recombinant LYPLA2, FP-Rh probe fluorescence polarization; inhibition, % at 5.9 µM; 320,000 compounds, 0.38% hits; O95372; AID 2177;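 active = inhibition above the screen-wide mean plus 3 SD, limit set per campaign, cut at about 26% in these data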;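 also: 0% = LYPLA2 with DMSO and 100% = wells lacking LYPLA2 enzyme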
* hit, by the source's call; ? = inconclusive; . = no result shown. An excerpt weighted towards active compounds, which were near 1.6% of everything screened.

SMILES	MEX-5 binding	PREPL inhibitor	PME-1 primary	LYPLA1 inh	Fam108B counter	LYPLA2 counter
Cc1ccc(-c2cn3c(=S)[nH]nc3s2)cc1	1	5	2	2	-4	4
COc1ccc(CCNC2CCC(c3ccccc3)CC2)cc1 (stereo not drawn)	1	-21	2	-1	2	5
Cc1ccc(/C=C(\CCC(=O)O)c2nc3ccccc3s2)cc1[N+](=O)[O-]	0	15	11	-4	1	-5
COc1ccc(CC(=O)NNC(=O)c2ccc(SCc3cc(F)ccc3F)c([N+](=O)[O-])c2)cc1	0	3	0	2	3	6
COc1cc(C=C2C(=O)c3ccccc3C2=O)cc(OC)c1OC	-54*	-4	-1	-1	3	0
CCN(CC)S(=O)(=O)c1ccc(Cl)c(NC(=O)COC(=O)c2cccn2C)c1	2	17	33*	-1	-9	-6
Cc1ccc2c(c1)[nH]c1c(N3CCN(Cc4ccccc4)CC3)ncnc12	2	55*	7	-1	7	-2
Cc1ccc(S(=O)(=O)Oc2cccc(/C=N/Nc3ccc(C(=O)O)cc3)c2)cc1	-1	12	31*	5	18	10
N#CCCN(Cc1cccnc1)C(=S)NC(=O)C1CC1	-1	-1	0	-3	-1	-3
CC1(C)CCCN(C(=O)c2ccc3c(c2NCCO)C(=O)c2ccccc2C3=O)C1	-6	53*	0	-2	0	-7
Clc1ccc2c(N/N=C/c3ccccc3Br)ccnc2c1	-4	4	-1	-3	-21	-1
O=C(O)/C=C\C(=O)Nc1ccc(N2CCN(c3ccc(Cl)c(Cl)c3)CC2)cc1	1	44*	-2	-4	4	-1
O=C(CCl)NCCN1C(=O)S/C(=C\c2cccnc2)C1=O	-60*	6	5	-5	-3	-3
Cc1cccn2c(=O)c3cc(S(=O)(=O)c4ccccc4)c(=N)n(CC4CCCO4)c3nc12 (stereo not drawn)	-39*	1	-6	3	-1	4
Cc1ccc(OCC(=O)N/N=C/c2cc([N+](=O)[O-])ccc2N2CCCCC2)cc1	1	2	7	4	-3	5
O=C(/C=C/c1ccc(OCCCF)cc1)Nc1ccnc(-c2ccncc2)n1	-3	1	-45	-3	-22	-5
COCCn1c(Cc2ccccc2)nnc1SCC(=O)Nc1oc(C)c2c(C)n[nH]c(=O)c12	1	-2	-12	1	4	2
CCCCCOc1ccc(/C=c2\sc3nc(=O)c(-c4ccccc4)nn3c2=O)cc1OC	-31*	3	-4	3	0	-1
Cc1ccccc1NC(=O)COC(=O)c1ccc2nc(C)c(C)nc2c1	.	2	4	3	.	3
O=C(/C=C/c1ccc([N+](=O)[O-])cc1)OCC(=O)N1CCCCCC1	.	17	.	.	.	.
Cc1oc2c(c(C)cc3oc(=O)c(CC(=O)NCC(=O)NCC(=O)O)c(C)c32)c1C	-1	25	-2	0	1	5
O=C(O)c1ccc(N/N=C/c2ccc(-c3ccc(Br)cc3)o2)cc1	-2	35	33*	3	13	7
O=S(=O)(Nc1ccccc1Cl)c1ccc(-c2ccccn2)s1	1	21	8	1	-3	2
COc1ccc2nc3ccccc3nc2c1NC(=O)c1ccc(Cl)cc1Cl	-53*	-1	9	3	-1	3
COc1ccc(OC)c(NC(=O)C2CCCN2C(=O)OCc2ccccc2)c1 (stereo not drawn)	0	24	-2	0	7	5
SMILES	MEX-5 binding	PREPL inhibitor	PME-1 primary	LYPLA1 inh	Fam108B counter	LYPLA2 counter
Cc1cc([N+](=O)[O-])nn1CC(=O)NNC(=S)Nc1ccc([N+](=O)[O-])cc1	-37*	0	-5	-3	2	-1
Cc1ccc(NC(=O)CN(C)C(=O)C2COc3ccccc3O2)cc1 (stereo not drawn)	0	1	2	0	-3	-3
O=c1[nH]cnc2scc(-c3ccc(Br)cc3)c12	0	-29	0	0	-5	-1
S=C(NCCOCCOCCNC(=S)Nc1ccccc1)Nc1ccccc1	-1	2	8	2	0	6
CC(C)(C)c1ccc(OCC(=O)N/N=C/c2ccc(N3CCOCC3)cc2)cc1	1	65*	5	4	-2	6
O=C(Nc1ccnn1C1CCN(CC2CC=CCC2)CC1)c1ccccc1 (stereo not drawn)	-27*	.	.	.	.	.
CCOC(=O)c1c2c3c(cccc3n(C)c1=O)C(=O)c1ccccc1-2	?	24	28*	10	11	13
CC1(C)CC(NCc2cccc([N+](=O)[O-])c2)CC(C)(C)N1	4	26	-3	6	9	5
O=C1N=c2ccc(Br)cc2=C1c1sc(=O)[nH]c1O	-26*	9	-7	13	13	-1
Cc1ccc(/C=C2\Oc3c(ccc(O)c3CN3CCN(C)CC3)C2=O)cc1	?	10	-2	2	3	10
COc1ccc(CC(=O)NNC(=O)c2ccc(Br)s2)cc1OC	.	5	.	.	.	.
CCN1CCN(Cc2c(O)ccc3c2O/C(=C\C=C\c2ccccc2)C3=O)CC1	?	13	6	1	0	1
O=C(O)c1ccc(Oc2ccccc2)o1	0	-6	2	-2	4	0
O=c1c2ccccc2[nH]c(=S)n1CCCN1CCN(c2ccccc2)CC1	-1	-3	-2	-2	0	-1
O=C(c1ccc2c(c1)OCO2)N1CCCC(c2ccccc2)C1 (stereo not drawn)	-3	2	33*	1	4	3
O=C(O)c1ccccc1NS(=O)(=O)c1ccc(NNC(=S)Nc2ccc(OC(F)F)cc2)c([N+](=O)[O-])c1	-42*	.	.	.	.	.
Cc1c(Cl)cccc1Nc1nc(N)nc(CSc2nc3ccccc3s2)n1	-3	-26	33*	0	-10	-13
Cc1cccc(NC(=O)CN2C(=O)S/C(=C\c3ccccn3)C2=O)c1	0	-5	3	2	-6	14
CCCCC1=CC2=CC(=O)C(C)(OC(=O)c3ccc(Cl)nc3)C(=O)C2=CO1 (stereo not drawn)	-29*	14	23	20*	7	20
Cc1ccc(S(=O)(=O)c2cc(C)cc(S(=O)(=O)Nc3ccc(C(=O)O)cc3)c2C)cc1	0	-6	-4	3	2	2
O=[N+]([O-])c1ccc(C2CNC(c3ccccc3)O2)cc1 (stereo not drawn)	3	5	5	0	-2	1
CN1C(=O)c2cccc3c(Cl)ccc(c23)C1=O	-2	1	2	1	1	3
Cc1cc(C)c(N=C2SCC(=O)N2Cc2ccco2)c(C)c1	2	5	-4	2	1	-2
CC(=O)c1ccc(N=Nc2c(C)[nH][nH]c2=O)cc1	.	-8	-1	3	2	3
COc1cc2c(cc1NC(=S)Nc1cccc(C)c1)oc1ccccc12	0	44*	7	-3	5	-9
Cc1cc2cc(CNC(=O)COc3ccccc3)ccc2n1C	0	52*	8	7	9	8

Source: PubChem
